Laboratory results reported in PubChem BioAssay AID463173 (ICCB-Longwood Screening Facility, Harvard Medical School, 2010).
Hit rate of the full screen: of about 52,000 compounds, about 1,700 (3.3%) were called active. Shown is part of a subset that was picked to be rich in actives. Values without a mark were called inactive. No stated cut-off is given here; in the data, active means survival mostly below about 52% (no sharp cut-off); inactive means mostly above about 56%.

The compounds below were run on Wild type (assay: growth inhibition of S. aureus wild type versus tarO mutant, primary screen, teichoic acid synthesis inhibitors, RN4220, OD600 (AID 463173)). Conditions: S. aureus RN4220 wild type/DeltatarO growth, OD600, 18 h, hits give low values, screened at 18.75 µg/mL (by protocol).
Compound `COc1ccc(Nc2ncnc3c2cnn3-c2ccc(C)cc2)cc1Cl` has a survival of 133%.
With `COC(=O)c1sc(-c2ccccc2)cc1NC(=O)Nc1ccc(Cl)cc1` the survival was 4% (active).
With `Cc1cnc(=O)[nH]c1SCC(=O)Nc1nc2ccccc2s1` the survival was 89%.
With `Cc1cc2c(cc1S(=O)(=O)N(C)CC(=O)Nc1cccc(C#N)c1)OCC(=O)N2` the survival was -4% (active).
In the case of `Cc1ccc(-n2c(SCCC(C)C)nc3sc4c(c3c2=O)CC(C)(C)OC4)cc1`, the survival is reported as 76%.
In the case of `O=C(c1ccco1)n1nc(-c2ccc(Cl)cc2)nc1NCc1ccc(F)cc1`, the survival is reported as 70%.
Compound `CC(C)C(=O)Nc1cccc(-c2nc3ccccc3o2)c1` has a survival of 103%.
`Cc1ccc(C(=O)c2c(N)c(C(=O)Nc3ccccc3Cl)c3ccccn23)cc1` gave a survival of 96%.
With `O=C(COCc1cc(-c2cccs2)on1)N1CCN(c2cccc(Cl)c2)CC1` the survival was 10% (active).
`COc1ccc(Br)cc1C1Sc2ccccc2NC2=C1C(=O)c1ccccc12` (configuration not stated) was tested, and the survival was 41%.
For `Cc1ccc2oc3c(c(=O)c2c1)C(c1cccc(O)c1)N(Cc1ccccc1Cl)C3=O` (configuration not stated), the survival was 82%.
With `Cc1ccc(CNS(=O)(=O)c2ccc(C(=O)N(C)C)s2)cc1` the survival was -6% (active).
`O=C(CCn1ccc2cc(S(=O)(=O)N3CCCC3)ccc21)NCc1ccccc1Br` was tested, and the survival was 72%.
For `COc1ccccc1NC(=O)CSC1=Nc2ccccc2N=C(c2ccc(F)cc2)C1`, the survival was 71%.
`COc1cccc(NC(=O)NCc2ccc3c(c2)CCN3C(=O)c2ccccc2)c1` showed a survival of 64%.
With `Cc1nnc(N2C(=O)c3oc4ccccc4c(=O)c3C2c2ccc(C(C)(C)C)cc2)s1` (configuration not stated) the survival was 129%.
`CCc1ccccc1N(C)C(=O)c1cc2c(s1)-c1c(C)cccc1OC2` showed a survival of 69%.
In the case of `CCCCNc1cc(NC2CCCCC2)c2c3c(onc13)-c1ccccc1C2=O`, the survival is reported as 117%.
With `CCCOC(=O)CSc1ncnc2sc3c(c12)CCC(C)C3` (configuration not stated) the survival was 7% (active).
With `CCCCOc1ccc(Cn2c(=O)sc3ccccc32)cc1OC` the survival was -5% (active).
In the case of `Cc1ccc(CNC(=O)CN2Cc3ccccc3C2=O)cc1`, the survival is reported as 76%.
`Clc1ccc2[nH]c3nc4ccccc4nc3c2c1` showed a survival of 104%.
`Cc1ccc(C)c(S(=O)(=O)n2nnc3ccccc32)c1` was tested, and the survival was 104%.
`COc1ccc(-c2cc3ncc(C(=O)c4cc([N+](=O)[O-])ccc4O)cn3n2)cc1` gave a survival of 58%.
Work on `O=C(Cn1c(=O)sc2ccccc21)OCc1ccccc1` yielded a survival of 118%.
With `COc1ccccc1NC(=O)COC(=O)CC(C)(C)CC1=NS(=O)(=O)c2ccccc2N1` the survival was -3% (active).
`Cc1ccc(NC(=O)CCn2nc(-c3ccccc3)c3ccccc3c2=O)c(C)c1` showed a survival of 75%.
`CCN(C(=O)CSc1nc2ccccc2n1CC(=O)Nc1ccccc1C)c1ccccc1` was tested, and the survival was -6% (active).
`CN(C)c1ccc(CNC(=O)CN2C(=O)CCn3nc(-c4cn(C)c5ccccc45)cc32)cc1` was tested, and the survival was 53%.
`CCN(CC)S(=O)(=O)c1ccc2c(c1)N(CC(=O)NCc1ccccc1)C(=O)C1CCCCN21` (configuration not stated) was tested, and the survival was 102%.
For `CC(Oc1ccccc1)C(=O)Nc1c(C(=O)Nc2cccc(F)c2)oc2ccccc12` (configuration not stated), the survival was 57%.
For `CCN(CC)C(=O)c1sc(NC(=O)C2c3ccccc3Oc3ccccc32)c(C(=O)OC(C)C)c1C`, the survival was 8% (active).
Compound `COc1ccccc1NC(=O)c1sc2nc(C)c(C(=O)Nc3ccc(C)cc3C)c(-c3ccco3)c2c1N` has a survival of 73%.
With `CC(NCc1ccc2c(c1)OCO2)C(=O)NC1CCCCC1` (configuration not stated) the survival was 103%.
`c1ccc(-n2nc3ccc4nonc4c3n2)cc1` gave a survival of 104%.
`CCS(=O)(=O)c1nc(S(=O)(=O)c2ccc(C)cc2)c(NC(C)c2ccccc2)s1` (configuration not stated) was tested, and the survival was 136%.
For `CC(=O)c1[nH]c(C)c(C(=O)NCCc2ccc(C)cc2)c1C`, the survival was 88%.
With `CN(C)c1ccc(CNC(=O)CCCN2C(=O)CCn3nc(-c4cn(C)c5ccccc45)cc32)cc1` the survival was -1% (active).
Work on `CCOc1ccc(CNC(=O)c2ccc3c(c2)nc2n3CCC(C)C2)cc1OC` (configuration not stated) yielded a survival of 73%.
`CCNC(=O)c1ccc(CSc2nc3cccnc3n2Cc2ccc(OC)cc2)cc1` was tested, and the survival was -3% (active).
`Cc1ccc(C)c(N2CCN(C(c3ccccc3)c3nnc(-c4ccccc4F)o3)CC2)c1` (configuration not stated) gave a survival of 53%.
With `Cc1cc(C)cc(N(CC(=O)Nc2c(C)cc(C)cc2C)S(=O)(=O)c2c(C)nn(C)c2C)c1` the survival was -6% (active).
With `COc1ccc(-c2nnn3c2nc(N2CCCC(C)C2)c2ccccc23)cc1` (configuration not stated) the survival was 0% (active).
In the case of `CC(=O)Nc1ccc(C(=O)Nc2ccc3c(c2)N(C2CCCC2)C(=O)c2ccccc2S3)cc1`, the survival is reported as -6% (active).
Compound `Fc1ccc(C(c2nnnn2C2CCCC2)N2CCc3ccccc32)cc1` (configuration not stated) has a survival of 122%.
With `CCOc1ccc(OCC)c(NC(=O)c2cc(CN3CCOCC3)on2)c1` the survival was 72%.
`CCC(C)NC(=O)C1CCN(C(=O)c2ccc(-n3ccc4ccccc43)s2)CC1` (configuration not stated) showed a survival of 55%.
`Cc1nc(N2CCCC2)c2c(C(=O)Nc3ccc(C)c(Cl)c3)c(C)oc2n1` gave a survival of 130%.
With `O=C(Cn1cc(SCc2ccccc2)c2ccccc21)N1CCCCCC1` the survival was 83%.
For `CC(=O)c1ccc(N2CCN(C(=O)CCS(=O)(=O)c3ccc4c(c3)oc(=O)n4C)CC2)cc1`, the survival was 89%.
`COc1ccccc1C(=O)Nc1ccccc1OCc1cc(=O)n2ccccc2n1` showed a survival of 92%.
`CCOc1ccc(NC(=O)c2sc(-n3nc(C)c(CCC(C)C)c3C)nc2C)cc1` showed a survival of 123%.
Compound `COc1ccc(OC)c(CCNC(=O)c2cc3cccc4c3n2CCS4)c1` has a survival of 71%.
For `Cc1ccc(C2C(C(=O)/C=C/c3ccccc3)=C(O)C(=O)N2CCO)cc1` (configuration not stated), the survival was 99%.
Compound `Cc1ccc(-c2nnc(Nc3ccc(F)cc3)c3ccccc23)cc1S(=O)(=O)NC(C)C` has a survival of 81%.
Compound `Cc1ccc(Cn2c(C)c3cnn(CC(=O)N4CCN(c5cc(C)ccc5C)CC4)c(=O)c3c2C)cc1` has a survival of 65%.
Work on `Cc1ccc(NC(=O)CSc2ncc3c(n2)-c2ccc(Cl)cc2N(C)S3(=O)=O)cc1F` yielded a survival of 69%.
With `Cc1ccc(-n2nc(C)c3nc(CCC(=O)Nc4cccc(F)c4)c(=O)n(C)c32)cc1` the survival was -6% (active).
With `CCc1ccc(NC(=O)Cn2c(=O)n(CCCC(=O)NCc3ccccc3Cl)c(=O)c3ccccc32)cc1` the survival was 136%.
For `CCc1ccc(CNC(=O)CSc2c3c(nc4ccc(Cl)cc24)CCCC3)cc1`, the survival was 76%.
`Cc1ccc(CNC(=O)CN2C(=O)CCc3cc(S(=O)(=O)N4CCCCC4)ccc32)cc1` gave a survival of 91%.
Compound `O=C(c1cc2ccc3cccnc3c2[nH]1)N1CCN(c2ccc(Cl)cc2)CC1` has a survival of 91%.
With `O=C(NCCC1=CCCCC1)c1ccc2c(=O)n3nc(Nc4ccccc4)sc3nc2c1` the survival was 72%.
With `CCC(C(=O)NCc1ccccc1Cl)n1c(=O)c2cccn2c2ccccc21` (configuration not stated) the survival was 76%.
In the case of `COc1ccc(OCC(=O)N(Cc2cccs2)c2ccc(OC)cc2)cc1`, the survival is reported as 85%.
`COc1cccc(Cc2nc3ccccc3nc2SCC(=O)Nc2cc(OC)ccc2OC)c1` showed a survival of 60%.
In the case of `CN1CCc2c(sc3nc(=S)[nH]c(N)c23)C1`, the survival is reported as 109%.
In the case of `COc1ccc(NC(=O)c2cc3c(s2)-c2c(C)cccc2OC3)c(OC)c1`, the survival is reported as 78%.
With `CCN(CC)CCNC(=O)c1ccc2c(c1)sc1nc(-c3ccc(F)cc3)cn12` the survival was 27%.
Compound `Cc1ccc(Sc2c(C)nn(C(=O)COc3ccccc3Br)c2C)cc1` has a survival of 90%.
For `COc1ccc(NC(c2ccc(F)cc2)c2nnc(-c3ccccc3Cl)o2)cc1Cl` (configuration not stated), the survival was 88%.
Compound `O=C(Nc1ccc2nc(SCC(=O)N3CCOCC3)sc2c1)c1ccc(F)cc1` has a survival of 92%.
With `Cc1nc2nc(SCC(=O)NCc3ccccc3Cl)nn2c(C)c1Cc1ccccc1` the survival was 68%.
For `Cc1ccc(Nc2nc(Nc3ccc(C)c(C)c3)nc(N3CCOCC3)n2)cc1C`, the survival was 73%.
`Oc1ccc(/C=C/c2nc(-c3ccccc3O)n(-c3ccccc3)n2)c(O)c1` was tested, and the survival was -1% (active).
Compound `Cc1ccc(Cn2c(CNC(=O)Cc3cccc([N+](=O)[O-])c3)nc3cccnc32)cc1` has a survival of 67%.
Work on `CCC1CCc2nc3sc(C(=O)Nc4ccc(F)cc4F)c(N)c3cc2C1` (configuration not stated) yielded a survival of 92%.
Work on `Cc1cccc(-c2noc(CSc3nc(-c4ccc(F)cc4)cc(=O)[nH]3)n2)c1` yielded a survival of 82%.
`Cc1ccc(OCC(=O)N(Cc2ccc(N(C)C)cc2)CC2CCCO2)cc1C` (configuration not stated) showed a survival of 82%.
In the case of `COc1ccc(-c2nc3c(c(SCC(=O)Nc4ccccc4F)n2)Cc2cc(C)ccc2O3)cc1`, the survival is reported as 80%.
Compound `COc1ccc(OC)c(-c2cc(C(=O)Nc3cccc(Cl)c3C)no2)c1` has a survival of 26%.
`CCC1CCCCN1C(=O)COc1ccc(F)cc1` (configuration not stated) was tested, and the survival was 113%.
`CCc1ccccc1NC(=O)Cn1nnc(C(=O)Nc2ccc(OC)c(OC)c2)c1N` gave a survival of 76%.
In the case of `COc1ccc(Nc2nn(-c3ccc(OC(F)(F)F)cc3)nc2C(C)=O)cc1`, the survival is reported as 95%.
With `COc1cc2ncc(C(=O)c3ccc(C)cc3)c(N3CCCCC3)c2cc1OC` the survival was 2% (active).
`Cc1ccc(C(=O)ON=C2CCN(C)CC2)cc1` was tested, and the survival was 108%.
In the case of `COc1ccc(NC(=O)c2c(NC(=O)C(F)(F)F)sc3c2CCCCC3)cc1`, the survival is reported as -1% (active).
Work on `O=C(Nc1ccccc1C(F)(F)F)C1(S(=O)(=O)c2ccc(Cl)cc2)CC1` yielded a survival of 94%.
`CCc1cnc2c(c1SCC(=O)NCc1ccc(C)cc1)c(=O)n(C)c(=O)n2C` gave a survival of 67%.
`CCc1ccc(S(=O)(=O)Nc2cc3c(cc2C)n(C)c(=O)c(=O)n3C)cc1` showed a survival of 57%.
`COc1cc(NC(=O)CSc2nc3ccccc3nc2Cc2ccccc2OC)cc(OC)c1` showed a survival of 66%.
With `COC(=O)c1c(NC(=O)CCCOc2ccc(C)cc2)sc2c1CCCC2` the survival was 3% (active).
